# Hits are enriched below; roughly 0.92% of the tested compounds scored in any of these assays.
# RPL19A-GFP yeast – modulators of TOR pathway RPL19A-GFP in S. cerevisiae | actives 0.3% (n = 330,000) | S. cerevisiae RPL19A-GFP strain, flow cytometry, 3 h; stronger effect = lower value | percent response vs DMSO, % at 10 µM;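 active means percent response vs DMSO below 50%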;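 further: median channel GFP fluorescence of the barcoded RPL19A-GFP strain; ratio of sample median GFP to plate DMSO average so 100% = DMSO; lower means less RPL19A-GFP as with rapamycin TOR inhibition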
# CIT2 TOR yeast – modulators of TOR pathway CIT2-GFP in S. cerevisiae; S. cerevisiae CIT2-GFP strain, flow cytometry, 3 h; 100 means same as DMSO wells; actives 0.065% (n = 320,000); AID 2029; GFP response vs DMSO, % at 10 µM;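 active means GFP response relative to DMSO above a set limit, near the screen mean plus 3 SD, cut at about 150% in these data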;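 further: ratio of well median GFP fluorescence to mean of DMSO wells on the plate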
# MEP2-GFP yeast – alters MEP2-GFP fluorescence in TOR pathway yeast screen | S. cerevisiae MEP2-GFP strain, flow cytometry GFP, 3 h; 100% = DMSO control level | GFP response vs DMSO, % at 10 µM | actives 0.51% (n = 330,000) | AID 2016;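 active means GFP response versus DMSO above a set limit, roughly screen mean plus 3 SD, cut at about 180% in these data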;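 further: median GFP fluorescence of the barcode-gated MEP2-GFP cells per well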
# LAP4-GFP MLPCN – modulators of TOR pathway LAP4-GFP in S. cerevisiae | GFP response vs DMSO, % at 10 µM | S. cerevisiae LAP4-GFP multiplex, flow cytometry GFP, 3 h; median GFP as percent of DMSO wells | actives 0.34% (n = 320,000);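 active means GFP response vs DMSO above a set limit, about the screen mean plus 3 SD, cut at about 150% in these data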
# AGP1 TOR yeast – alters AGP1-GFP fluorescence in TOR pathway yeast screen. actives 0.02% (n = 320,000). GFP response vs DMSO, % at 10 µM. S. cerevisiae AGP1-GFP multiplex flow cytometry, 3 h; GFP as percent of DMSO wells;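 active means GFP response relative to DMSO above a set limit, near screen average plus 3 SD, cut at about 150% in these data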;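 further: median GFP channel fluorescence of the gated AGP1 strain per well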
# LAP4 cherry2 – second confirmation of modulators of TOR reporter LAP4-GFP in yeast. actives 20% (n = 590). shares compounds with LAP4-GFP MLPCN. GFP response vs DMSO, % at 10 µM. S. cerevisiae LAP4-GFP strain, flow cytometry GFP, 3 h;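 active means GFP signal as percent of the solvent control above about 150%, meaning raised reporter expression, limit read from the data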;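 further: ratio of well median GFP fluorescence to plate DMSO mean so 100% = DMSO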
# MEP2 cherry2 – yeast MEP2-GFP modulation, second cherry pick. shares compounds with LAP4-GFP MLPCN. S. cerevisiae MEP2-GFP strain, flow cytometry GFP, 3 h. GFP response vs DMSO, % at 10 µM. actives 10% (n = 590). AID 2622;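 active means GFP signal above 150% of the solvent control wells, that is a rise of more than half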;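 further: median channel GFP fluorescence of all gated yeast cells per well; ratio of median GFP to plate DMSO average so 100% = DMSO level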
# RPL19A-GFP pick2 – yeast RPL19A-GFP TOR reporter modulation, second cherry pick; shares compounds with LAP4-GFP MLPCN; S. cerevisiae RPL19A-GFP strain, flow cytometry GFP, 3 h; stronger effect = lower value; 100% means same as DMSO wells; GFP response vs DMSO, % at 10 µM; actives 3% (n = 590);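 active means under 65% GFP response relative to DMSO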;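 further: median GFP channel fluorescence per well over the all cells gate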
# CIT2-GFP pick2 – yeast CIT2-GFP TOR reporter modulation, second cherry pick. shares compounds with LAP4-GFP MLPCN. S. cerevisiae CIT2-GFP strain, flow cytometry GFP, 3 h; DMSO control wells read 100%. GFP response vs DMSO, % at 10 µM. actives 8% (n = 590). AID 2624;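 active means GFP response vs DMSO above about 150%, limit read from the data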;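 further: median green fluorescence per well over all gated yeast cells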
# AGP1-GFP pick2 – second confirmation of modulators of TOR reporter AGP1-GFP in yeast; percent response vs DMSO, % at 10 µM; AID 2643; 590 tested, under 10 active; shares compounds with LAP4-GFP MLPCN; S. cerevisiae AGP1-GFP strain, flow cytometry GFP, 3 h;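 active means over 150 percent of DMSO response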;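 further: median GFP channel fluorescence over all cells without mother daughter split; sample median GFP divided by mean DMSO control so 100% equals DMSO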
# Yeast autofluor – counter-screen for compound autofluorescence in yeast s288c cells; 610 tested, under 10 active; S. cerevisiae s288c, 520 nm autofluorescence, flow cytometry, 3 h; stronger effect = higher value; zero means same as solvent-only cells; AID 2757; shares compounds with LAP4-GFP MLPCN; fluorescence change (kMESF span) at 33 µM;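 active means fluorescence span over the dose series, or activity score, above about 33, limit read from the data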
# s288c autofl DR – yeast s288c autofluorescence artifact in dose response; 110 tested, under 10 active; AID 488829; S. cerevisiae s288c parental, compound autofluorescence, flow cytometry, 3 h; shares compounds with LAP4-GFP MLPCN; fluorescence change (span) at 33 µM;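 active means fluorescence change span, or the activity score built from it, above 25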
# TORC1 bypass – wildtype yeast growth loss with TORC1 bypass cells unaffected | shares compounds with LAP4-GFP MLPCN | growth rating (0-3) at 30 µM | 120 tested, under 10 active | S. cerevisiae BY4741 spot growth rating, 48-72 h; stronger effect = lower value;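 active means growth rating at most 1 for wild type yeast while the TORC1 bypass strain still grows fully, rated 3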
# * hit, by the source's call; nt = no result shown.
SMILES,RPL19A-GFP yeast,CIT2 TOR yeast,MEP2-GFP yeast,LAP4-GFP MLPCN,AGP1 TOR yeast,LAP4 cherry2,MEP2 cherry2,RPL19A-GFP pick2,CIT2-GFP pick2,AGP1-GFP pick2,others
N=c1c(C(=O)NCc2ccc3c(c2)OCO3)cc2c(=O)n3ccccc3nc2n1CC1CCCO1 (stereo unspecified),97,102,101,92,96,nt,nt,nt,nt,nt,
CCOC(=O)N1CCN(C(=O)c2ccc(S(=O)(=O)Nc3ccccc3)cc2)CC1,96,172*,111,102,88,108,105,101,102,99,
Cc1cc(NC(=O)c2cccnc2Cl)ccc1NC(=O)c1cc2ccccc2o1,105,103,100,90,97,nt,nt,nt,nt,nt,Yeast autofluor=0.1
COc1ccc(S(=O)(=O)N2CCN(C3CCCC(C)C3)CC2)cc1 (stereo unspecified),100,105,98,96,103,nt,nt,nt,nt,nt,
Cc1cc(NC(=O)c2cccnc2)ccc1NC(=O)c1cc2ccccc2o1,93,92,92,96,94,nt,nt,nt,nt,nt,
COc1ccc(C(=O)OCc2c(-c3ccccc3)ncc3ccccc23)cc1,98,90,111,151*,104,117,102,96,107,96,
N=C1S/C(=C\c2ccco2)C(=O)N1c1ccc2c(c1)OCO2,100,94,92,105,100,nt,nt,nt,nt,nt,
O=C1ON=C(c2ccccc2)/C1=C\c1ccco1,74,67,105,219*,72,nt,nt,nt,nt,nt,Yeast autofluor=1.6;s288c autofl DR=0.89;TORC1 bypass=3
Cc1cccc(N2C(=O)C(Cl)=C(Nc3c(C)n(C)n(-c4ccccc4)c3=O)C2=O)c1C,103,99,109,109,101,nt,nt,nt,nt,nt,Yeast autofluor=0.2
CN(C)c1ccc(/C=C/c2cc[n+]([O-])cc2)cc1,102,108,130,109,104,nt,nt,nt,nt,nt,
O=C(CSc1nnc(C2COc3ccccc3O2)o1)N1CCN(c2ccccc2)CC1 (stereo unspecified),95,97,102,102,101,nt,nt,nt,nt,nt,
CCC(=O)N/N=C/c1ccc(-c2ccc([N+](=O)[O-])cc2)o1,95,88,95,100,93,nt,nt,nt,nt,nt,
N=C1S/C(=C\c2ccco2)C(=O)N1c1nccs1,101,72,108,168*,76,nt,nt,nt,nt,nt,Yeast autofluor=0.1
CC1=NNC(=O)/C1=C\c1cn(-c2ccccc2)nc1-c1ccccc1,55,nt,84,198*,81,nt,nt,nt,nt,nt,Yeast autofluor=2.4
COc1cccc(/C=C2\SC(=S)N(CCCC(=O)Nc3ccc(C(=O)O)cc3)C2=O)c1,101,173*,117,110,117,104,105,101,99,98,Yeast autofluor=0.1
